Results: paper PMC8384837, “Expanding the binding specificity for RNA recognition by a PUF domain”

target: PUM1 PUF domain R5-TTR (Homo sapiens, UniProt Q14671 828-1176, C1007T;R1008T;Q1011R); experiment: yeast three-hybrid, YBZ-1, SC-Leu-His + 0.5 mM 3-AT, 4 days; conditions: tags: N-Gal4 AD-HA kept; label: inside an RPR1-promoter hybrid RNA with tandem MS2 sites; ssRNA
Procedure, shortened: (§1)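 Pumilio-1 PUF domain libraries, randomized (NNK) at the three base-contacting residues of each repeat, were co-expressed with matching RNA elements from a centromeric plasmid in strain YBZ-1 (LexA–MS2 coat fusion, HIS3 reporter). Transformants were plated on SC-Leu (input) and SC-Leu-His + 0.5 mM 3-AT (selection) for four days, and repeat regions were PCR-amplified and Illumina-sequenced. The interaction score is the log2 change in variant frequency from input to selection, with pseudocount 1 where absent.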

Sequence | binding signal
GGCUAGAACUAGUGGAUCCCCCGGCGCCCGGCGGCUCGAGCCCGGGUAAGUGUAAAUAGUCUGCAUGCCGCCGGGCGCCAUGCCUGCAGGUCGACUCUAGAAAACAUG | 0.63 log2 enrichment (interaction score)
GGCUAGAACUAGUGGAUCCCCCGGCGCCCGGCGGCUCGAGCCCGGGUAAGUGUUAAUAGUCUGCAUGCCGCCGGGCGCCAUGCCUGCAGGUCGACUCUAGAAAACAUG | 2.44 log2 enrichment (interaction score)
GGCUAGAACUAGUGGAUCCCCCGGCGCCCGGCGGCUCGAGCCCGGGUAAGUGUCAAUAGUCUGCAUGCCGCCGGGCGCCAUGCCUGCAGGUCGACUCUAGAAAACAUG | 6.52 log2 enrichment (interaction score)

target: PUM1 PUF domain R4-PFA (Homo sapiens, UniProt Q14671 828-1176, N971P;H972F;Q975A); experiment: as above; conditions: tags: N-Gal4 AD-HA kept; label: inside an RPR1-promoter hybrid RNA with tandem MS2 sites; ssRNA
Procedure, shortened: as §1

Sequence | binding signal
GGCUAGAACUAGUGGAUCCCCCGGCGCCCGGCGGCUCGAGCCCGGGUAAGUGUAUAUAGUCUGCAUGCCGCCGGGCGCCAUGCCUGCAGGUCGACUCUAGAAAACAUG | 4.96 log2 enrichment (interaction score)
GGCUAGAACUAGUGGAUCCCCCGGCGCCCGGCGGCUCGAGCCCGGGUAAGUGUACAUAGUCUGCAUGCCGCCGGGCGCCAUGCCUGCAGGUCGACUCUAGAAAACAUG | 3.34 log2 enrichment (interaction score)
GGCUAGAACUAGUGGAUCCCCCGGCGCCCGGCGGCUCGAGCCCGGGUAAGUGUAAAUAGUCUGCAUGCCGCCGGGCGCCAUGCCUGCAGGUCGACUCUAGAAAACAUG | 4.95 log2 enrichment (interaction score)

target: PUM1 PUF domain R5-RCM (Homo sapiens, UniProt Q14671 828-1176, C1007R;R1008C;Q1011M); experiment: as above; conditions: tags: N-Gal4 AD-HA kept; label: inside an RPR1-promoter hybrid RNA with tandem MS2 sites; ssRNA
Procedure, shortened: as §1

Sequence | binding signal
GGCUAGAACUAGUGGAUCCCCCGGCGCCCGGCGGCUCGAGCCCGGGUAAGUGUAAAUAGUCUGCAUGCCGCCGGGCGCCAUGCCUGCAGGUCGACUCUAGAAAACAUG | 0.77 log2 enrichment (interaction score)
GGCUAGAACUAGUGGAUCCCCCGGCGCCCGGCGGCUCGAGCCCGGGUAAGUGUGAAUAGUCUGCAUGCCGCCGGGCGCCAUGCCUGCAGGUCGACUCUAGAAAACAUG | 1.67 log2 enrichment (interaction score)
GGCUAGAACUAGUGGAUCCCCCGGCGCCCGGCGGCUCGAGCCCGGGUAAGUGUCAAUAGUCUGCAUGCCGCCGGGCGCCAUGCCUGCAGGUCGACUCUAGAAAACAUG | 3.2 log2 enrichment (interaction score)
